Reference: PubChem BioAssay AID1012 (Sanford-Burnham Center for Chemical Genomics, 2008)
Hit rate of the full screen: of about 200,000 compounds, about 520 (0.26%) were called active. The sample as a whole holds a higher share of actives than the screen did. Unmarked numbers belong to inactive results.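 How the source made its calls: active means tissue-nonspecific alkaline phosphatase inhibition above about 50% at 20 µM in the single-dose screen (limit read from the data); inactive means the rest.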

The compounds below were run against Alkaline phosphatase, tissue-nonspecific isozyme (Homo sapiens) (UniProt P05186) (assay: blockers of alkaline phosphatase TNAP activity – biochemical, luminescent, no phosphate acceptor, uHTS, primary screen (AID 1012;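 further: 0% = DMSO negative control and 100% = EDTA positive control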)). Details: purified TNAP, CDP-star luminescence, 30 min; at 20 µM; hits give high values.
Alkaline phosphatase, tissue-nonspecific isozyme (Homo sapiens), sequence (P05186 whole entry, looked up): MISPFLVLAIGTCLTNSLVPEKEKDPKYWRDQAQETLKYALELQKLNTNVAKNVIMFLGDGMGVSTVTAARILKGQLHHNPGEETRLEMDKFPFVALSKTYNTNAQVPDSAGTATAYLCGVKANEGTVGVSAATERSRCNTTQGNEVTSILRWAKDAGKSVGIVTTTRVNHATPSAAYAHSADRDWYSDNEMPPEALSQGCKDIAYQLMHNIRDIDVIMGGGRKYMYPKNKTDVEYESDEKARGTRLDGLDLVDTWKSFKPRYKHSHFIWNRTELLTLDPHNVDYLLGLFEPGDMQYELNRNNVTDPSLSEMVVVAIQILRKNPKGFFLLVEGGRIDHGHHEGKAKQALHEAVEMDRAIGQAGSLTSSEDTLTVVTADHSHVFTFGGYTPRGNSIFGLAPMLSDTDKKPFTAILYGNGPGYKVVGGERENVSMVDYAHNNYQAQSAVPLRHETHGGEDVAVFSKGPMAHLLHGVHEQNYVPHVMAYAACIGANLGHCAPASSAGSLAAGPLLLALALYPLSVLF
Work on `CCOc1ccc(/C=N/NC(=O)C(C)Sc2ccccn2)cc1OCC` (configuration not stated) yielded an inhibition of -5.3%. `O=C(Cc1c[nH]c2ccccc12)N/N=C/c1cccc(F)c1` was tested, and the inhibition was -1%. For `CCN(CCn1cccn1)Cc1cn[nH]c1-c1ccc(OC)cc1F`, the inhibition was 58.9% (active). Work on `COc1ccccc1C1=Nc2cccc3cccc(c23)N1` yielded an inhibition of -4.6%. For `COc1ccc(-c2nc(CN3CCN(c4ncccn4)CC3)c(C)o2)cc1C`, the inhibition was -13.8%. `CCc1nnc(NC(=O)c2nc3nccc(C)n3n2)s1` was tested, and the inhibition was -1.7%. Compound `COc1cc2c3c(c1)/C(=C1/SC(=S)NC1=O)C(=O)N3C(C)(C)C=C2C` has an inhibition of 21.4%. Compound `COc1ccc(-n2c(SC)nc(O)cc2=O)cc1` has an inhibition of -11.9%. `CCN1CCN(c2ccc(NC(=O)c3cnccn3)cc2)CC1` showed an inhibition of -10.4%. Work on `COc1ccc(N2C(=O)CNC2=S)cc1` yielded an inhibition of -13.2%. For `COc1cc(CNc2ncn[nH]2)ccc1OCc1ccccc1C`, the inhibition was -67%. In the case of `CC(NC(=O)C(=O)N/N=C/c1ccc(Cl)cc1)c1ccccc1` (configuration not stated), the inhibition is reported as 3.3%. `S=c1[nH]nc2c3c4c(sc3ncn12)CCCC4` was tested, and the inhibition was 58% (active). For `C=CCNC(=O)COC(=O)CNC(=O)c1cc(Cl)cc([N+](=O)[O-])c1`, the inhibition was 6.8%. With `COc1ccc(N2C(=O)CC(Nc3ccc(F)cc3)C2=O)c([N+](=O)[O-])c1` (configuration not stated) the inhibition was -5.2%. Compound `CCC(=O)Nc1cc(C(F)(F)F)ccc1N1CCCC1` has an inhibition of -1.6%. Work on `CCOc1ccccc1N1CCN(C(=O)COc2ccc3c(C)cc(=O)oc3c2)CC1` yielded an inhibition of -11%. `COc1cccc(NC(=S)NC(=O)c2c(Cl)c(C)nn2C)c1` gave an inhibition of 12.5%. In the case of `O=C(O)C1C2C=CC(O2)C1C(=O)NCCc1cccc(Cl)c1` (configuration not stated), the inhibition is reported as -9.5%. For `CCS(=O)(=O)n1nc(-c2ccc(OC)cc2)nc1SC`, the inhibition was 66% (active). Work on `O=C(CN1CCSCC1)N/N=C/c1ccc(Cl)cc1` yielded an inhibition of -4.4%. For `Cc1cc(C(=O)COc2ccccc2[N+](=O)[O-])c(C)n1-c1cccc(S(=O)(=O)N2CCOCC2)c1`, the inhibition was -9.7%. `CC1CCC(NC(=O)C2c3ccccc3C(=O)N2Cc2ccc3c(c2)OCO3)CC1` (configuration not stated) showed an inhibition of -16.3%. With `CCc1[nH]nc(C(=O)N2CCCC(CNS(=O)(=O)c3cccs3)C2)c1C` (configuration not stated) the inhibition was 61.5% (active). `O=C(NCc1ccccc1)C1CCCN(S(=O)(=O)c2cccs2)C1` (configuration not stated) showed an inhibition of -5.5%. Work on `CC(C)C(=O)Nc1ccc2c3c(cccc13)CC2` yielded an inhibition of -18%. For `CC(=O)NC(Cc1ccccc1)C(=O)NC1CCN(c2ncccc2[N+](=O)[O-])CC1` (configuration not stated), the inhibition was -1.2%. `CC1=CC2=NC(=O)CC(C)(C(=O)N(CC(=O)NC(C)(C)C)Cc3ccccc3)N2C=C1` (configuration not stated) was tested, and the inhibition was -13%. `CC(NC(=O)C(=O)NN=C1CCC(C(C)(C)C)CC1)c1ccccc1` (configuration not stated) gave an inhibition of -15%. `Cc1ccc(NC(=O)CN2CCCCC2)c2c1CC(C)(C)O2` was tested, and the inhibition was -3%. `CCN1CCN(C(=O)c2ccc(CN(c3ccc(C)c(C)c3)S(C)(=O)=O)cc2)CC1` was tested, and the inhibition was -5.1%. For `Cc1ccccc1NC(=O)c1nn(-c2ccc(F)c(F)c2)ccc1=O`, the inhibition was -8.3%. Compound `c1ccc2c(NC3C4CC5CC(C4)CC3C5)nc(N3CCOCC3)nc2c1` (configuration not stated) has an inhibition of -15.9%. `COc1ccccc1-c1nc(SC)n[nH]1` was tested, and the inhibition was 63.7% (active). `CCOC(=O)C1(CCOC)CCN(Cc2ccc(C(=O)OC)cc2)CC1` was tested, and the inhibition was -7%. `C/C(CC(=O)Nc1ccc(Cl)cc1)=N\NC(=O)C(=O)NCCO` gave an inhibition of -12.4%. With `COc1ccc(Cl)cc1NC(=O)[C@@H]1CCCN1C(=O)c1cccs1` the inhibition was -0.4%. Compound `COc1ccc(C2=NN(c3ccccc3)C(c3cccs3)C2)cc1` (configuration not stated) has an inhibition of -20.3%. `O=C(Nc1ccc(N2CCOCC2)cc1)c1ccc(-c2ccccc2[N+](=O)[O-])o1` was tested, and the inhibition was 8.7%. In the case of `Cc1cccc(NC(=S)NCCc2ccc(F)cc2)c1C`, the inhibition is reported as -8.2%. With `NNC(=O)c1ccc(Cl)cc1Cl` the inhibition was -3.9%. `O=C(NCCc1ccccc1)C1CCC(Cn2c(=O)c3ccccc3n(Cc3cccnc3)c2=O)CC1` (configuration not stated) gave an inhibition of -0.3%. For `CC(=O)c1cnc(-c2ccccc2)s1`, the inhibition was -4%. `Cc1ccccc1OCCOc1ccc([N+](=O)[O-])cc1/C=N/n1cnnc1` gave an inhibition of -2.8%. For `CCN(CCn1cccn1)Cc1nc(-c2ccc(C(=O)OC)cc2)no1`, the inhibition was 2.4%. `Cc1ccccc1C(=O)Nc1ccc(N2CCCCCC2)cc1` gave an inhibition of -10.8%. `CC1CN(/C=C/C(=O)C(F)(F)F)CC(C)O1` (configuration not stated) showed an inhibition of -8.2%. In the case of `CC1=NN(c2ccccc2)C(=O)C1C(=O)c1ccc([N+](=O)[O-])cc1` (configuration not stated), the inhibition is reported as -4.4%. With `COc1ccc(C(=O)Nc2cccc(S(C)(=O)=O)c2)cc1` the inhibition was -11%. Work on `C=CCn1c(CCNC(=O)c2cccs2)n[nH]c1=S` yielded an inhibition of -3.9%. `COCCCN(C(=S)Nc1c(C)cc(C)cc1C)C(C)c1ccncc1` (configuration not stated) showed an inhibition of -17.6%. `COc1ccc(-c2[nH]ncc2CN(C)Cc2cc(C)[nH]n2)c(F)c1` gave an inhibition of 46.2%. `Nc1ncnc(Nc2cccc(Cl)c2Cl)n1` was tested, and the inhibition was -2.3%. `O=C(Nc1ccccc1C(=O)N1CCOCC1)c1ccc(CSc2ccccc2)cc1` showed an inhibition of -8.4%. `CC(=O)N1C(C)c2ccccc2C(C)(C)CC12CCCCC2` (configuration not stated) gave an inhibition of 2.5%. Compound `COC1=CCC2([N+](=O)[O-])CN(CC(=O)O)CC1([N+](=O)[O-])C2` (configuration not stated) has an inhibition of -11.9%. With `Cc1cs/c(=N\N=C\c2ccc(O)cc2)n1Cc1ccco1` the inhibition was -18.1%. Work on `COc1ccc(NC(=O)c2cc3nc(-c4ccccc4)cc(C)n3n2)cc1OC` yielded an inhibition of -14.7%. Compound `COc1ccccc1Oc1nc(-c2cccnc2)nc2ccccc12` has an inhibition of -4.1%. `O=C(COC(=O)c1cnccn1)Nc1cccc2ccccc12` was tested, and the inhibition was -10%. In the case of `CCOc1ccc(C(c2c(C)[nH][nH]c2=O)c2c(C)[nH][nH]c2=O)cc1OCC`, the inhibition is reported as 58.2% (active). For `O=C(COC(=O)CSc1nnc(-c2ccc(Cl)cc2)o1)Nc1cc(Cl)cc(Cl)c1`, the inhibition was -10.5%. Work on `CCN(c1ccccc1)S(=O)(=O)c1ccc(N)cc1` yielded an inhibition of -17.8%. For `CCOC(=O)NC(=O)C(=CNc1cccc(OC)c1)C(=O)NC(=O)OCC`, the inhibition was -10.1%. `S=c1[nH]nc(-c2cccs2)n1/N=C/c1cccs1` showed an inhibition of 36.2%. `CC(C)CCC(C)NC(=O)c1ccc2nccnc2c1` (configuration not stated) was tested, and the inhibition was -12.5%. In the case of `CN(C)C=NC(=O)c1cccn1-c1ncc(C(F)(F)F)cc1Cl`, the inhibition is reported as -14%. `NS(=O)(=O)c1ccc(NC(=S)NC(=O)c2cccc(Br)c2)cc1` was tested, and the inhibition was 57.3% (active). For `Cc1[nH][nH]c(=O)c1C(c1ccc(-c2ccc(Cl)cc2)o1)c1c(C)[nH][nH]c1=O`, the inhibition was -57.7%. `S=c1[nH]nc(-c2ccco2)n1/N=C/c1ccc(Br)s1` was tested, and the inhibition was 58.4% (active). In the case of `O=C(/C=C/c1ccc(F)cc1)Nc1cccc(S(=O)(=O)Nc2cccc(C(F)(F)F)c2)c1`, the inhibition is reported as -9.4%. `CCOc1cc(/C=C(/C#N)c2ccc(Cl)cc2)cc(Cl)c1OCC(=O)O` gave an inhibition of -8.1%. Compound `CC(C)CNC(=S)Nc1ccc(F)cc1` has an inhibition of -5.6%. For `CCCc1[nH]nc2c1C(c1ccc(Br)s1)C(C#N)=C(N)O2` (configuration not stated), the inhibition was 1.9%. In the case of `O=C(NNC(=S)NC1CCCCC1)c1ccccc1Cl`, the inhibition is reported as -122%. `COc1ccc(N2CCN(c3ccc([N+](=O)[O-])nc3)CC2)cc1` gave an inhibition of -7.2%. `N=c1c2c3c(sc2ncn1N)CCCC3` showed an inhibition of -4.9%. `CC12CCC(C(=O)N(NC(=O)c3ccccc3O)C1=O)C2(C)C` (configuration not stated) showed an inhibition of 3.9%. Work on `Cc1[nH][nH]c(=O)c1C(c1ccc2c(c1)OCO2)c1c(C)[nH][nH]c1=O` yielded an inhibition of 45.5%. For `COc1ccc(/C=C2\SC(=N)N(c3ccc(F)cc3)C2=O)cc1`, the inhibition was -8%. Work on `Cc1ccc(CN2CCN(Cc3cn(C)nc3-c3ccccc3)CC2CCO)o1` (configuration not stated) yielded an inhibition of -8.9%. `COCCNC(=O)NC(=O)COC(=O)C1(c2ccc(Cl)cc2)CC1` showed an inhibition of -9.9%. In the case of `COC(=O)[C@H]1Cc2cnoc2C[C@]1(C)C(=O)O`, the inhibition is reported as -8%. In the case of `CC(=O)c1ccc(NC(=O)CSC(=S)N2CCCC2)cc1`, the inhibition is reported as -5.7%. `CC(C)(C)C(=O)N1CCC[C@@]1(CO)C(=O)O` gave an inhibition of -10.8%. For `Cc1ccnc(NC(=O)c2ccc(Cl)c([N+](=O)[O-])c2)c1`, the inhibition was -11.1%. In the case of `CC(C)C1N=C2c3ccccc3N=C(SCC(=O)c3ccc(O)c(O)c3)N2C1=O` (configuration not stated), the inhibition is reported as 93.7% (active). Compound `O=S(=O)(NCCc1ccncc1)c1ccccc1` has an inhibition of -12%. For `CCCc1[nH]nc2c1C(C1CC=CCC1)C(C#N)=C(N)O2` (configuration not stated), the inhibition was 50.5% (active). For `CN(C)C(=O)c1nc2ccc(Cl)cn2c1CN1CCN(c2ncccn2)CC1`, the inhibition was -12.2%. `CC(O)CNCCOc1cccc(Oc2ccccc2)c1` (configuration not stated) was tested, and the inhibition was -10.9%. With `O=C(C(=O)N1CCc2ccccc2C1)N1CCc2ccccc2C1` the inhibition was -5.7%.
